Test results published in the supplement of paper PMC12632987.
The full ranking holds about 4,500 sequences; the median of “median log2 fold change of GCK-ALFA target abundance (FLAG IP / Myc IP barcode read proportion)” is about 0.078, and the lowest 2% start at about -0.6. Only a selection was taken, and the lowest values are over-represented in it overall.

B1: GBRAP_166_4906 (protein)
chain: MKEEKIEELIERAEELIEELKEADEEEALELLIEIGEVLRELKELGASEEEILELVRRTLEAVKERGLSVRVAAGIIAEVADFDEEMREKLDEIAREVEA
B2: GBRAP_78_6635 (protein)
chain: EVEELIDKALEKVSEAAKAALKLPLDLRAEVLDELSDAAVELVEAEEGEDKEEELEEALEELEEALEIVEENDSPLTEEIKKLLEEAIELVKKAIEELKE
B3: GBRAP_52_6046 (protein)
chain: MEEEARKLAKELLELVLEGKEEEARKLAREIAETKNEEEILKIAEELAKLVLEGDKETAEAGIKAAEIMAEELEKAGRDEGLADLILATVYGAAYKRLQK
B4: GBRAP_160_4784 (protein)
chain: MERVEKVAKRFREAAKRALELSKGETAENRANIVDVELGSAILELEEEGLLNDEEEEVAAEVRDELVAEILANPNLTDEELKALLEKAVEELRKRLEELE
B5: GBRAP_160_4344 (protein)
chain: SEEKEKLLKFVDEEFEEAIELIKGESIEQRKVIISGTFGEILMELSESPIISDELEDEVREIEDELLEYLDKNPDLSEEEIKELIKEAREKVKEAIEKHT
B6: GBRAP_35_5577 (protein)
chain: EDEEMLLETVEDLAEATIEAIKEGNLDLAIALLKAFLRTAKIAIEDLKNNKEALEKIAELLEKVIEEIKKYLSDNPEVQELKKELEELLKEAKEKLKKVK
B7: GBRAP_35_5576 (protein)
chain: EDKEMLLETVEDLAEATIEAIKEGDVDLAIALLKAFLRTAKLAVEELENDLEALEKIAELLKKVIEEIKKHLADNPEMQKLLKELEKLLKEVKEKAEKVK
B8: GBRAP_52_5857 (protein)
chain: SSARMRALAEELLALRLAGKEEELEARVKELVATLSEEEILALLEELAALAKEADKEGAEAILDVAELLADEAEEAGFDEDELSYALAEVAAAAYKQLQK
B9: GBRAP_128_3469 (protein)
chain: MTEEAVERTRKILEEMKKASPEEARELFKELFEWLLTLPLEVVEAVVEEIEKHLPELSAEKLEILAEVADEAMPKATPEKAALLADLRSSALLEAEKLEE
B10: GBRAP_35_5506 (protein)
chain: DSMSTIADMLVATIDDTVLAIPDLDVETAVQISRQLIRSAREVAEDLKDDPEGLKRLRDSMERLRDALVKHYGDNPLAQEAIKEIDELIKELEERIKEAE
B11: GBRAP_128_3267 (protein)
chain: MNPEVVAYAEAFVEKLKAAGPEEAKKLADELMEKLKTMSLEEVEQFVEVLEKKLKELSVEKLEILADAARKHRDEFSPEKANLVAGLEVEALNEAVEKEE
B12: GBRAP_160_3969 (protein)
chain: SEEVEKLLKEIDEIFEEAKEMIVGESFENRLTIVRVAVGEVLLLLSENPLVSDEAEDKVDEIGDELIATIEANPDLTEEEIKELIDKAEEEIKKIIKEDA
B13: GBRAP_125_3096 (protein)
chain: HMEEILEALKLLAKALGFSEEEAEELARLAANSSVKQTLYALFAAEGYEELADLVEKLTEEQAKEVLLELAKWLKENPNASKEEVVKKAKELAKKALAKA
B14: GBRAP_160_4666 (protein)
chain: MEELEKLMKELEEIAKEAVEMTKGQSHEERVAIIRVMKGEIILELEESKIATDEVVDYADELGDELIAYVAANPDLTEEELQELLDKMLKEIEEKLKEEL
B15: GBRAP_128_3471 (protein)
chain: AVEEARKRTEEIMEKMKEANDEEFKKLAEELAEWLLTLPVEEVEAAVEVIKEHLPELSAEKLEILADVLDKAMPKATPEKAALFADVRSEALLLAEEKEE
B16: GBRAP_166_4959 (protein)
chain: SLEEVRARLEAALAAFEAEGASLSLEERRDRLVEIAELLGEAARAGLPREELLEAAVRLLLLARAAGLSPAFVEAALVNIAGLPVELVDEALARAEALAA
B17: GBRAP_26_5483 (protein)
chain: REREILDELEAKVKAILADEPAEVRAAVVAEAIDALIEFAEVVEANINDEEKIEKAKKEALEEMRKFLEDLGIPEDKREKVVKALAEALEKVEKAIKEEA
B18: GBRAP_160_4794 (protein)
chain: SERIEKVAEIFREEAERALEMARGETVEERVAIFDVELGSAIMEAIEEGLLNDEEEDIAIEVRDELVEEVRRNPELTEEELRELARRKIEELRERLEELE
B19: GBRAP_9_7151 (protein)
chain: MEELFKKVKEILEDAFEEVKEVVPEEVKPIVDEKREEVLKRLEELAKDPNVTKEELKEEAKELVDEFEEAIKEKVDEETAKMVEAIALTAKLEIEEVAEE
B20: GBRAP_160_4215 (protein)
chain: DEIVEKLVEIAREEFEEALELIEGESEEERRVILDVAVGNVILEASEIPGVTDEMEETVDRMSEELARELLEAAGESEEERRALIEERTEELRKELKKLA
B21: GBRAP_160_4218 (protein)
chain: MELVKKLVEIVREEFEEALELIEGESPEERRVILDVAVGNVILESMEIEGVTDEMEETVEEMSEELAEELLEAADESPEERRELIEERVEELEKELKKLE
B22: GBRAP_160_4217 (protein)
chain: MELVEKLVEIVREEFEEALELIEGESEEERRVILDVAVGNVILEAMEIPGVTDEMEEVVEEKSRELAEELLEARDKSEEERRKLIEERVEELREELEKLE
B23: GBRAP_160_4516 (protein)
chain: SPKLERIEKLVEEARERIIEVIDEGDVEAAITVAAVEFGEVIMEIAEDESMSDEAEDAAAEIRDKLVEELKKAKDASKEEKKKIVEEKSKELIEKLKKLS

These binders were tested against GABARAP, O95166 (assay: median log2 fold change of GCK-ALFA target abundance (FLAG IP / Myc IP barcode read proportion) (log2 ratio); each designed protein is fused to an ALFA-tag nanobody in HEK293 cells to bring the named protein to FLAG-tagged glucokinase (GCK); Myc marks an untargeted standard; higher = target protein stabilised (more abundant)). Settings: target protein: 3xFLAG-MCP-GCK-ALFA reporter; HEK293 landing pad (RPLP).
Summary of the method: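 The readout is target abundance, the per-binder median log2 ratio of FLAG to Myc barcode read proportions. It came from HEK293 landing-pad cells carrying a recombined ALFA-nanobody-fused binder library, induced with 2 μg mL^−1 doxycycline and transfected with a plasmid for a FLAG-tagged target and a Myc-tagged standard. After 48 h, lysates were immunoprecipitated with anti-FLAG and anti-Myc, and circular RNA barcodes were reverse transcribed, amplified and sequenced. Each barcode needed a proportion of at least 10^−7 in both replicates and each binder at least 3 barcodes per replicate, a pseudocount of 10^−6 was added, and the replicates were pooled.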

Chain of GABARAP, O95166 (O95166 whole entry, the tested form may be a part): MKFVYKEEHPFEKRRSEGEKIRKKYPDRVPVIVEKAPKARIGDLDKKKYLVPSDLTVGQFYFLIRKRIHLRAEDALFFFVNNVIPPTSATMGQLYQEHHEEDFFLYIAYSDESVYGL

Compared with B1, B2 is lower in “median log2 fold change” value: -0.128 for the first, -1.21 for the second.

Compared with B3, B4 is higher in “median log2 fold change” value: -0.00871 for the first, 0.242 for the second.

Compared with B5, B6 is higher in “median log2 fold change” value: -0.232 for the first, 0.248 for the second.

Compared with B7, B8 is higher in “median log2 fold change” value: -1.27 for the first, -0.305 for the second.

Going from B9 to B10, the “median log2 fold change” value falls from 0.314 to -0.631.

Compared with B11, B12 is lower in “median log2 fold change” value: 0.119 for the first, -0.61 for the second.

First: B13
Second: B14
The “median log2 fold change” value of the first is higher: 0.229 for the first, -1.11 for the second.

B15 and B16 are within 0.2 log units of each other in “median log2 fold change” value: 0.298 for the first, 0.117 for the second.

B17 and B18 are within 0.2 log units of each other in “median log2 fold change” value: 0.341 for the first, 0.169 for the second.

Going from B19 to B20, the “median log2 fold change” value falls from 0.225 to -0.331.

First: B21
Second: B22
The “median log2 fold change” value of the first is higher: -0.299 for the first, -0.6 for the second.

In the case of B23, the “median log2 fold change” value is reported as 0.404.
